# From the supplement of paper PMC3545927
# The other results are listed elsewhere or left out. How many sequences the whole screen found active is unknown.
# Biological target: furin, P09958
# Experiment: furin cleavage Z-score vs untreated control; higher = more cleavage, active = 3.5 or more, inactive = 1 or less, 8 variable residues between constant flanks
# In short: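 Furin cleavage was scored on 8-mer peptides joined to a cDNA oligonucleotide and bound to magnetic beads at the N-terminus. Digestion with purified furin (1:10 enzyme:substrate, 0.01 ml, 50 mM HEPES pH 7.5, CaCl2, NaCl) lasted 7.5, 15 or 30 min. Freed DNA was tagged with adapters by PCR, sequenced and counted; the cleavage Z-score is the lowess-adjusted log count versus furin-free reactions, scaled by median absolute deviation.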
# Sequence of furin, P09958 (P09958 whole entry): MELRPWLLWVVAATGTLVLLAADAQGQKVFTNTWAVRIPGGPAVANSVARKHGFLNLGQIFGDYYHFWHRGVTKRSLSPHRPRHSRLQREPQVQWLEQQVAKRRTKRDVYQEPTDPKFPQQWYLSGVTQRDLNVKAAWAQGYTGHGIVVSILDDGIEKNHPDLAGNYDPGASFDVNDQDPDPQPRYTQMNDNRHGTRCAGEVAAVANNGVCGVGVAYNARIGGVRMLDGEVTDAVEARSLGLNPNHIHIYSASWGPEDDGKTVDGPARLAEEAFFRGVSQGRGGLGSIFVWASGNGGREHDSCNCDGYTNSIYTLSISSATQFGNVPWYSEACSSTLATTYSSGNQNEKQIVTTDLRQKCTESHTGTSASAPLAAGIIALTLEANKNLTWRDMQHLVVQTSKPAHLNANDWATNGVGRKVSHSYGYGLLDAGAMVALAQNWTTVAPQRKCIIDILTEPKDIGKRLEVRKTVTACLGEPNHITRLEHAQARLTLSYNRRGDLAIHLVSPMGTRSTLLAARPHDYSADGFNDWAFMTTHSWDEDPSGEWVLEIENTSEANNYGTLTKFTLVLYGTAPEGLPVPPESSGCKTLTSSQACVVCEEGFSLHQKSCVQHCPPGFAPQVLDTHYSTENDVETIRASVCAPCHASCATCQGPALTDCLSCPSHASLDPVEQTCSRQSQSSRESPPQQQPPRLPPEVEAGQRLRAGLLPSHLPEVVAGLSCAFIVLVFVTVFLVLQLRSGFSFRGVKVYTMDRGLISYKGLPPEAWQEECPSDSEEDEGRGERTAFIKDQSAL
Sequence,furin cleavage Z-score (7.5 min),furin cleavage Z-score (15 min),furin cleavage Z-score (30 min)
CAQNVQLINTAGNASASA [HC365],-0.00687 (inactive),0.24 (inactive),0.289 (inactive)
CAEVPCHRPSAGNASASA [HC2312],0.893 (inactive),0.385 (inactive),0.669 (inactive)
CAHAYRPGRRAGNASASA [FS-247],-0.291 (inactive),-0.643 (inactive),1.65
CAALCRHRRLAGNASASA [FS-154],4.73 (active),5.6 (active),6.55 (active)
CACTCGSSDLAGNASASA [HC722],-1.16 (inactive),-3.51 (inactive),-0.486 (inactive)
CAHAYRHRRLAGNASASA [FS-1531],0.687 (inactive),2.16,3.53 (active)
CAGIMHTRCHAGNASASA [HC1172],1.75,2.22,0.438 (inactive)
CARASRNKRPAGNASASA [FS-1559],0.256 (inactive),-0.194 (inactive),0.132 (inactive)
CACPRRAKRRAGNASASA [FS-119],4.82 (active),4.82 (active),5.05 (active)
CARASRAKRRAGNASASA [FS-1477],11.9 (active),12.4 (active),8.04 (active)
CARASRGGGGAGNASASA [FS-2891],-0.8 (inactive),-0.464 (inactive),-0.232 (inactive)
CARASRSIRIAGNASASA [FS-2893],3.6 (active),6.75 (active),7.27 (active)
CARATRKIGIAGNASASA [FS-2132],-0.496 (inactive),-1.56 (inactive),-0.101 (inactive)
CAEVPCHKPSAGNASASA [HC2374],0.115 (inactive),1,-0.202 (inactive)
CADFMEECSQAGNASASA [HC1807],0.00727 (inactive),-0.301 (inactive),-1.48 (inactive)
CAMCAVHPTLAGNASASA [HC599],-1.6 (inactive),-0.0857 (inactive),-0.861 (inactive)
CAFYGKAIPLAGNASASA [HC848],0.497 (inactive),-0.506 (inactive),-2.2 (inactive)
CANILRKARSAGNASASA [FS-366],9.27 (active),9.75 (active),7.85 (active)
CATLLRAARSAGNASASA [FS-1659],4.67 (active),4.38 (active),3.86 (active)
CALWARMILMAGNASASA [HC1580],-0.179 (inactive),-0.799 (inactive),-1.16 (inactive)
CATWLKAKLMAGNASASA [HC1157],3.1,1.6,3.5 (active)
CANNARAARSAGNASASA [FS-1547],5.1 (active),5 (active),5.02 (active)
CATCGFADLMAGNASASA [HC224],-0.244 (inactive),-0.821 (inactive),-0.0608 (inactive)
CATTPCSGQWAGNASASA [HC1922],-0.163 (inactive),-0.899 (inactive),-0.665 (inactive)
CAVYTFYGMWAGNASASA [HC554],-0.934 (inactive),-0.697 (inactive),-0.425 (inactive)
CASTPCSWHLAGNASASA [HC2528],1.37,0.165 (inactive),-0.0279 (inactive)

Sequence,furin cleavage Z-score (7.5 min),furin cleavage Z-score (15 min),furin cleavage Z-score (30 min)
CASTPCSAQLAGNASASA [HC2562],-1.59 (inactive),0.487 (inactive),0.259 (inactive)
CAEGEVPCHRAGNASASA [HC2456],1.8,1.4,0.687 (inactive)
CAGLYHVTNDAGNASASA [HC260],0.615 (inactive),-1.34 (inactive),-0.664 (inactive)
CATLGFGAYMAGNASASA [HC791],0.163 (inactive),-1.28 (inactive),0.49 (inactive)
CAQPARSVRLAGNASASA [FS-1389],-0.0259 (inactive),0.85 (inactive),0.452 (inactive)
CARVCRCARAAGNASASA [FS-3116],5.97 (active),5.83 (active),6.08 (active)
CASSSRDPRAAGNASASA [FS-1573],-1.14 (inactive),0.526 (inactive),1.07
CARARRDPRAAGNASASA [FS-2643],9.64 (active),9.59 (active),9.18 (active)
CAKPAKSARSAGNASASA [FS-811],-0.364 (inactive),-0.316 (inactive),0.253 (inactive)
CARSRRPADTAGNASASA [FS-3210],-0.916 (inactive),-0.606 (inactive),-2.54 (inactive)
CAKSARSVRAAGNASASA [FS-1673],6.74 (active),6.73 (active),7 (active)
CARSRREASGAGNASASA [FS-2311],3.7 (active),2.31,2.33
CAVQPEKGGRAGNASASA [HC1444],-2.15 (inactive),-2.12 (inactive),-0.412 (inactive)
CADAMEECSQAGNASASA [HC1803],-1.34 (inactive),0.113 (inactive),-0.929 (inactive)
CAVVCCSMLYAGNASASA [HC2065],-0.464 (inactive),-0.469 (inactive),-1.46 (inactive)
CATFPINAYTAGNASASA [HC1190],-0.0204 (inactive),-1.04 (inactive),-0.568 (inactive)
CARAPRSPRAAGNASASA [FS-3183],9.2 (active),8.63 (active),8.05 (active)
CARAPRSKVPAGNASASA [FS-2251],0.556 (inactive),0.0997 (inactive),1.62
CARSLRSQIRAGNASASA [FS-2309],0.116 (inactive),-1.95 (inactive),0.712 (inactive)
CARSGRSIINAGNASASA [FS-3080],-0.514 (inactive),0.929 (inactive),1.74
CARSRRSPRAAGNASASA [FS-1794],11.3 (active),13.6 (active),9.99 (active)
CARSRRSAFHAGNASASA [FS-2819],8.26 (active),9.19 (active),8.92 (active)
CARSRRSYSCAGNASASA [FS-3238],0.584 (inactive),1.19,2.38
CARAPRDSDAAGNASASA [FS-2546],-0.983 (inactive),0.168 (inactive),0.352 (inactive)
CARSRRSQINAGNASASA [FS-2383],1.8,3.75 (active),2.57
